# Screening results deposited in PubChem by several laboratories.
# In the library only some 3.7% were active in any assay of this set; here they are far more common.
# CHT inh: inhibits the human high affinity choline transporter; Q9GZV3; CHT-expressing cells, membrane potential dye, choline response; stronger effect = lower value; B-score at 10 µM; hit rate 0.86% among 310,000;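 active = B-score over 3 SD under the library average, and starting fluorescence ratio not unusually high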;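 also: choline stimulus applied at its EC90 after an EC20 pre-addition; B-score computed on integrated fluorescence ratio after choline addition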
# Kir21 inh: Kir2.1 (mouse) channel inhibition. P35561. HEK293-Kir2.1, FluxOR thallium flux fluorescence; stronger effect = lower value. B-score at 10 µM. hit rate 0.85% among 310,000. AID 1672;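 active = fluorescence ratio B-score at or below minus 3 SD of library scores, with starting-brightness B-score within 2 SD, cut at about -4.2 in these data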;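 also: channel flux triggered by added potassium and thallium sulfate stimulus; B-score of peak minus minimum fluorescence over baseline after thallium stimulus; more negative B-score means stronger Kir2.1 block with less thallium influx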
# Target sequence (P35561 whole entry, looked up): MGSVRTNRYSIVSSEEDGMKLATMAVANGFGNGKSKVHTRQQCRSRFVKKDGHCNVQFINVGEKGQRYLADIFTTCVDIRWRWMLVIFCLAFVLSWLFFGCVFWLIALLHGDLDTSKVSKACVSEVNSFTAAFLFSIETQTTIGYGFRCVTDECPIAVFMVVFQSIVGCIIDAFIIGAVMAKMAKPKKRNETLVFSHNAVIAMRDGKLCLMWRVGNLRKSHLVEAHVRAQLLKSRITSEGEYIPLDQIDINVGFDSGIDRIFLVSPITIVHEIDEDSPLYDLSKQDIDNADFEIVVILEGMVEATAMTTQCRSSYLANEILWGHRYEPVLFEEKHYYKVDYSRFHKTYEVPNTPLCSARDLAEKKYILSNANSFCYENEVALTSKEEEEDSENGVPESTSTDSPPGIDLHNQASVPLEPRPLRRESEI
# GPR7 antagonist: antagonists of human GPR7 (neuropeptides B/W receptor 1). P48145. GPR7-expressing cells, fluorescence antagonist assay. inhibition, % at 4.4 µM. hit rate 1.1% among 290,000. AID 1861; in the data active = inhibition above about 16%, passing the limit was not always enough;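 also: cells stimulated with the agonist NPW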
# ANO1 block: mouse TMEM16A channel inhibition, primary screen | Q8BHY3 | HEK293 TMEM16A/YFP iodide influx fluorescence, ionomycin | normalized B-score (activity score, 25-100; higher = stronger inhibition) at 10 µM | hit rate 1.2% among 310,000;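 active = ratio plate-corrected score three or more library SD toward inhibition, starting fluorescence score within five deviations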;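 also: score derived from kinetic fluorescence span divided by baseline fluorescence per well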
# TMEM16A act: activators or potentiators of mouse TMEM16A chloride channel; HEK293 TMEM16A/YFP-H148Q/I152L, iodide quench fluorescence; stronger effect = lower value; Q8BHY3; AID 623877; B-score at 10 µM; hit rate 0.3% among 340,000;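 active = fluorescence-ratio B-score plate-corrected deviation score at least 3 library SD below zero, with starting fluorescence score within 5 deviations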;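 also: channel opened by trigger with iodide after compound preincubation; score built on the fluorescence ratio of max minus min over baseline; more negative score means more quench and so TMEM16A activation or potentiation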
# CHT allo act: human CHT allosteric activation; CHT-expressing cells, membrane potential dye, choline EC20; stronger effect = higher value; LV-AA mutant CHT in HEK293 cells; hit rate 0.49% among 310,000; Q9GZV3; B-score at 10 µM;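 active = initial fluorescence not abnormally high and integrated response B-score, plate-corrected, over 3 SD above library mean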
# GPR7 antag cf: confirmation of human GPR7 antagonists; shares compounds with GPR7 antagonist; GPR7-expressing cells, calcium fluorescence antagonist mode; hit rate 52% among 2,400; inhibition, % at 4.4 µM; in the data active = inhibition above about 24%;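 also: stimulated with the GPR7 agonist NPW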
# MCHR1 antag: counter-screen for GPR7 antagonists: antagonists of human MCHR1; hit rate 62% among 2,400; shares compounds with GPR7 antagonist; MCHR1-expressing cells, fluorescence antagonist assay; inhibition, % at 4.4 µM; in the data active = inhibition above about 22%
# Numbers stand for hits; . = inactive; / = no result given.
SMILES,CHT inh,Kir21 inh,GPR7 antagonist,ANO1 block,TMEM16A act,CHT allo act,GPR7 antag cf,MCHR1 antag
Cc1ccccc1NC(=S)NCC1CCN(C(C)c2ccccc2)C1 (stereo not given),.,.,.,.,.,.,/,/
Cc1ccc(NS(=O)(=O)c2ccc(C(=O)N3CC(C)OC(C)C3)cc2)cc1 (stereo not given),.,.,37,.,.,.,36,35
COc1ccc(CC(=O)N2CCNC2=O)cc1,.,.,30,.,.,.,.,.
Cc1nn(CC(=O)Nc2ccc(Cl)cc2)c(=O)c2cc(-c3ccccc3)nn12,.,.,.,.,.,.,/,/
CCC1Oc2ccc(C)cc2N(CC(=O)N(Cc2ccncc2)Cc2ccco2)C1=O (stereo not given),.,.,.,.,.,.,/,/
CC(Sc1ccsc1[N+](=O)[O-])C(=O)N1CCN(c2ccccn2)CC1 (stereo not given),.,.,.,.,.,.,/,/
O=S(=O)(c1ccc(NC(=S)Nc2ccccc2)cc1)N1CCOCC1,.,.,.,.,.,.,/,/
Cc1cc(C)c(S(=O)(=O)N(C)CC(=O)NCc2ccncc2)c(C)c1,.,.,27,.,.,.,.,.
O=C(NCC1CCCN(C(=O)NCc2ccccc2)C1)c1ccc2c(c1)OCO2 (stereo not given),.,.,.,.,.,.,/,/
Cc1ccc(-c2ocnc2C(=O)N2CCN(C(=O)c3cccs3)CC2)cc1,.,.,28,.,.,.,.,.
O=C1Nc2ccccc2C12OCC(COc1ccc(Cl)cc1)O2 (stereo not given),.,.,.,.,.,.,/,/
O=S(=O)(c1cccs1)N1CCN(Cc2cccc(F)c2)CC1,.,.,30,.,.,.,.,.
CN(C)CCCN(C(=O)c1cc(-c2cccs2)nc2ccccc12)c1nc2ccc(F)cc2s1,.,.,30,.,.,.,58,58
O=C(Nc1cccnc1)c1cc(-c2ccccc2O)on1,.,.,38.5,.,.,.,40.4,43.3
COc1cc2ccccc2cc1C(=O)N(CCN(C)C)c1nc2ccc(Br)cc2s1,.,.,26,.,.,.,29,36
Cc1ccc(S(=O)(=O)Nc2ccc(C(=O)N3CCCC3)cc2)c(C)c1NS(C)(=O)=O,.,.,.,.,.,.,/,/
CC(C)(C)OC(=O)NCCCC[C@@H](C(=O)NCCCCCCCCCCC(=O)N1CCN(C(=O)OC(C)(C)C)CC1)n1cc(CCO)nn1,.,/,/,.,.,.,/,/
CCOC(=O)/C(=C/C=C1\Sc2ccccc2N1CC)C(C)=O,.,.,.,.,.,.,/,/
CN(C)CCCN(C(=O)c1ccc(S(=O)(=O)N2CCc3ccccc3C2)cc1)c1nc2ccc(F)cc2s1,.,.,46,.,.,.,76,63
N#Cc1cccc(NC(=O)COc2ccc(-n3ccnc3)cc2)c1,.,.,24,25,.,.,.,44
CCN(CC)C(=O)C1CC(=O)N(c2ccc(F)c(Cl)c2)C1 (stereo not given),.,.,22,.,.,.,.,.
Cc1ccc(NC(=O)C2CCCN2C(=O)OCc2ccccc2)cc1F (stereo not given),.,.,.,.,.,.,/,/
CCOC(=O)/C(=C/C=C1\Sc2cc(C)c(C)cc2N1CC)C(C)=O,/,.,24.3,/,.,/,38.4,75.7
COc1ccccc1-c1ccc(SCc2cccc(F)c2)nn1,.,.,29,.,.,.,36,56
O=C(CN1CCN(S(=O)(=O)c2ccc(Cl)cc2)CC1)Nc1ccc(F)cc1F,.,.,24,.,.,.,34,22
SMILES,CHT inh,Kir21 inh,GPR7 antagonist,ANO1 block,TMEM16A act,CHT allo act,GPR7 antag cf,MCHR1 antag
O=C(NCCc1ccccc1F)C1CCCN1S(=O)(=O)c1ccc2ccccc2c1 (stereo not given),.,.,23,.,.,.,.,22
OC1CCC(Nc2ncnc3sccc23)CC1 (stereo not given),.,.,.,.,.,.,/,/
CC(Sc1nnc2ccccn12)C(N)=O (stereo not given),.,.,25,.,.,.,.,.
CC(C)OCCCNC(=O)NC(=O)c1ccc(Cl)cc1,.,.,.,.,.,.,/,/
Cc1ccc(NS(=O)(=O)c2ccc(C(=O)N3CCCCCCC3)cc2)cc1,.,.,26,.,.,.,29,28
Cc1ccn(C(=O)c2ccc(NC(=O)CC(C)C)cc2)n1,.,.,.,.,.,.,/,/
CC(C)(C)c1ccc(/C=C2\SC(=O)N(CCNC(=O)c3cccc(S(=O)(=O)N4CCOCC4)c3)C2=O)cc1,.,.,.,.,.,.,/,/
c1ccc2c(c1)OC(CCCN1CCCCC1)c1ccccc1S2 (stereo not given),.,-5.77,24.8,.,.,.,32.7,53.7
O=C(O)C(c1ccccc1)C1(O)CC2CCC1C2 (stereo not given),/,/,/,/,.,/,/,/
O=C1c2ccccc2C(=O)c2c1ccc(C(=O)N1CCCCC1)c2NCCO,.,.,.,.,.,.,/,/
O=C(NCc1cccc(Cl)c1)c1ccc(-c2csnn2)cc1,.,.,25,.,.,.,.,.
Fc1ccc(CNCCC(Cc2ccccc2)c2ccco2)cc1 (stereo not given),.,-15,29,.,.,.,44,40
CCOC(=O)Cc1csc(NC(=O)Nc2cccc(OC)c2)n1,.,.,.,.,.,.,/,/
CC(=O)N1CCN(CC(=O)Nc2ccc3c(c2)CCC3)CC1,.,.,22.6,.,.,.,.,.
Cc1ccc(OCCn2cc(/C=N/NC(=O)c3ccncc3)c3ccccc32)cc1,.,.,.,.,.,.,/,/
CCCCn1c(N)c(N(CC(C)C)C(=O)C2CC(=O)N(c3ccc(CC)cc3)C2)c(=O)[nH]c1=O (stereo not given),.,.,/,.,.,.,/,/
CC(C)c1nc2cc(C(=O)N(C)Cc3ccc(F)cc3)ccc2o1,.,.,.,.,.,.,/,/
Nn1c(SCc2nc3ccccc3[nH]2)nnc1C1CCCCC1,.,.,21.6,.,.,.,.,.
Cc1ccc(C(=O)NCCN2C3=NC[C@@H](Cc4ccccc4)N3C[C@H]2Cc2ccc(O)cc2)cc1Br,.,-6.8,49,.,.,.,53,48
O=C(O)c1cccc2c1C(=O)c1cc([N+](=O)[O-])ccc1-2,/,/,/,/,.,/,/,/
CCOc1ccc(N2CC(C(=O)Nc3ccncc3)CC2=O)cc1 (stereo not given),.,.,25,.,.,.,.,.
Cc1[nH]nc2c1C(c1cccs1)C(C#N)=C(N)O2 (stereo not given),.,.,39.8,.,.,.,.,.
C/C=C/c1ccc(OCCNCc2ccccc2)c(OC)c1,.,.,.,.,.,.,/,/
